The panel holds about 83,000 compounds, 20% with a hit somewhere; the sample as a whole holds those more often.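 Cells were grown in 96-well plates and exposed to the test compound at a single concentration for 48 hours; results are reported as percent growth, with values below 10 considered active.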 Active and inactive are the calls of the source.
Assays:
Experiment in all cases: NCI-60 one-dose screen, 48 h (100 = growth as untreated, 0 = no growth, -100 = all killed)
Settings in all cases: 10 µM unless noted
DU-145 prostate = test system: DU-145 prostate
K-562 leukemia = test system: K-562 leukemia
MALME-3M melanoma = test system: MALME-3M melanoma
MDA-MB-231 breast = test system: MDA-MB-231 breast
RXF 393 renal = test system: RXF 393 renal
SF-268 CNS = test system: SF-268 CNS
SF-295 CNS = test system: SF-295 CNS
SF-539 CNS = test system: SF-539 CNS
UACC-257 melanoma = test system: UACC-257 melanoma
HCT-15 colon = test system: HCT-15 colon
HT29 colon = test system: HT29 colon
SNB-75 CNS = test system: SNB-75 CNS
SNB-19 CNS = test system: SNB-19 CNS
U251 CNS = test system: U251 CNS
PC-3 prostate = test system: PC-3 prostate
SK-MEL-5 melanoma = test system: SK-MEL-5 melanoma
UACC-62 melanoma = test system: UACC-62 melanoma
LOX IMVI melanoma = test system: LOX IMVI melanoma
SK-MEL-28 melanoma = test system: SK-MEL-28 melanoma
M14 melanoma = test system: M14 melanoma

Measured: growth

CCCCn1c(C)nc2ccc(Nc3nc(Cl)nc4nc[nH]c34)cc21
inactive: DU-145 prostate 80.3% | K-562 leukemia 69.8% | MALME-3M melanoma 78.1% | MDA-MB-231 breast 64.8% | RXF 393 renal 62.9% | SF-268 CNS 76% | SF-295 CNS 76.3% | SF-539 CNS 79.9% | UACC-257 melanoma 92.5% | HCT-15 colon 82.6% | HT29 colon 79.9% | SNB-75 CNS 62.8% | SNB-19 CNS 90.5% | U251 CNS 74.5% | PC-3 prostate 36.3% | SK-MEL-5 melanoma 63.6% | UACC-62 melanoma 69.8% | LOX IMVI melanoma 90.2% | SK-MEL-28 melanoma 94.3%

Cc1nc2ccc(Nc3nc(Cl)nc(N4CCOCC4)n3)cc2n1Cc1ccccc1
inactive: DU-145 prostate 94.2% | K-562 leukemia 25.7% | MALME-3M melanoma 96.8% | MDA-MB-231 breast 64.4% | RXF 393 renal 65.1% | SF-268 CNS 77% | SF-295 CNS 87.3% | SF-539 CNS 84.7% | UACC-257 melanoma 104% | M14 melanoma 103% | HCT-15 colon 76.9% | HT29 colon 96% | SNB-75 CNS 51.2% | SNB-19 CNS 94.6% | U251 CNS 90.5% | PC-3 prostate 87.1% | SK-MEL-5 melanoma 89.5% | UACC-62 melanoma 92.3% | LOX IMVI melanoma 67.7% | SK-MEL-28 melanoma 82.8%

COc1ccc(/C=C(/C(=O)N2CCN(c3ccccc3)CC2)c2cc(OC)c(OC)c(OC)c2)cc1O
active: DU-145 prostate 4.21% | K-562 leukemia 6.23% | SF-295 CNS 7.72% | SF-539 CNS -10.8% | M14 melanoma 3.13% | U251 CNS 8.04% | SK-MEL-5 melanoma -13.7%
inactive: MALME-3M melanoma 60% | MDA-MB-231 breast 19.5% | RXF 393 renal 20.4% | SF-268 CNS 36.9% | UACC-257 melanoma 58.1% | HCT-15 colon 12.8% | HT29 colon 48.4% | SNB-75 CNS 67.8% | PC-3 prostate 23.4% | UACC-62 melanoma 27.1% | LOX IMVI melanoma 14.7% | SK-MEL-28 melanoma 62.3%

COc1cccc(/C=N/N=C(N)N)c1
inactive: DU-145 prostate 102% | K-562 leukemia 94.5% | MALME-3M melanoma 111% | MDA-MB-231 breast 91.4% | RXF 393 renal 106% | SF-268 CNS 101% | SF-539 CNS 84.5% | UACC-257 melanoma 97.1% | M14 melanoma 93.8% | HCT-15 colon 100% | HT29 colon 100% | SNB-75 CNS 89.9% | SNB-19 CNS 101% | U251 CNS 103% | PC-3 prostate 97.2% | SK-MEL-5 melanoma 98.1% | UACC-62 melanoma 81.8% | LOX IMVI melanoma 106%

COC1=CC(c2ccc[nH]2)=N/C1=C\c1[nH]c(C)c(C(=O)CCCCCCCCC(=O)O[C@H]2CC[C@H]3C4CCc5cc(O)ccc5C4CC[C@]23C)c1C (stereo partly specified)
active: MDA-MB-231 breast 3.86% | M14 melanoma -35.7% | SK-MEL-5 melanoma -83% | UACC-62 melanoma -48.3% | LOX IMVI melanoma -44.2%
inactive: DU-145 prostate 32.2% | K-562 leukemia 13.1% | MALME-3M melanoma 40.5% | RXF 393 renal 52.5% | SF-268 CNS 38.7% | SF-295 CNS 28.8% | SF-539 CNS 32.5% | UACC-257 melanoma 49.2% | HCT-15 colon 41% | HT29 colon 14.3% | SNB-75 CNS 19.6% | U251 CNS 20.9% | PC-3 prostate 23% | SK-MEL-28 melanoma 34.5%

CC(OC(=O)Nc1cccc(Cl)c1)C(=O)O (stereo unspecified)
inactive: DU-145 prostate 113% | K-562 leukemia 92.3% | MALME-3M melanoma 116% | MDA-MB-231 breast 109% | RXF 393 renal 98.4% | SF-268 CNS 99.6% | SF-295 CNS 75.3% | SF-539 CNS 99.1% | UACC-257 melanoma 91.5% | M14 melanoma 95.5% | HCT-15 colon 104% | HT29 colon 102% | SNB-75 CNS 84.6% | U251 CNS 102% | PC-3 prostate 93% | SK-MEL-5 melanoma 107% | UACC-62 melanoma 91.8% | LOX IMVI melanoma 96.9% | SK-MEL-28 melanoma 112%

Cc1cc(C)c([O-])c(CN(C)CCN(C)Cc2cc(C)cc(C)c2[O-])c1.O=C([O-])c1cccc(C(=O)[O-])n1.[Ti+4]
active: K-562 leukemia -1.84% | MALME-3M melanoma -45.7% | RXF 393 renal -43.5% | SF-539 CNS 7.18% | HT29 colon -32.8% | SNB-75 CNS -12.1% | U251 CNS 9.4% | PC-3 prostate -0.468% | SK-MEL-5 melanoma 9.84% | LOX IMVI melanoma -58.1% | SK-MEL-28 melanoma -27.2%
inactive: DU-145 prostate 33.8% | MDA-MB-231 breast 44.6% | SF-268 CNS 23.9% | SF-295 CNS 12.8% | UACC-257 melanoma 19.8% | HCT-15 colon 36.4% | SNB-19 CNS 26.6% | UACC-62 melanoma 25.8%

COc1ccc(-c2n[nH]nc2-c2cc(OC)c3c(c2)OCO3)cc1
inactive: MALME-3M melanoma 34% | RXF 393 renal 19.1% | SF-268 CNS 16.7% | UACC-257 melanoma 68% | SNB-75 CNS 25.4% | SNB-19 CNS 48.7% | UACC-62 melanoma 28%
active: DU-145 prostate -4.79% | K-562 leukemia -11% | MDA-MB-231 breast -25.9% | SF-539 CNS -39.7% | M14 melanoma 8.15% | HCT-15 colon 6.08% | HT29 colon -9.19% | U251 CNS 1.06% | PC-3 prostate -7.05% | SK-MEL-5 melanoma -1.56% | LOX IMVI melanoma -4.34%

Reference: PubChem BioAssay (NCI)
